This is an account of results in PubChem BioAssay (NCI).

Among the test systems are SR leukemia; RPMI-8226 leukemia; OVCAR-8 ovarian; OVCAR-5 ovarian; OVCAR-4 ovarian; SK-OV-3 ovarian; IGROV1 ovarian; OVCAR-3 ovarian; HS 578T breast; NCI/ADR-RES ovarian.
Test in all cases: NCI-60 one-dose screen, 48 h (100 = growth as untreated, 0 = no growth, -100 = all killed)
Common to all, as to details: 10 µM unless noted

Values joined by “and” are separate entries in the source; they are usually repeats but may differ in a detail not shown here. Equal values may be shown once. Compounds without any hit were thinned out: in the full panel of roughly 83,000, 20% have a hit.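 Treatment: one concentration, 48 hours, 96-well format. Scoring: percent growth, with anything below 10 considered active.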 Active and inactive are the calls of the source.

With `O=Nc1c(O)ccc2ccccc12`, the growth in the assay with SR leukemia was 23.6% (inactive) and 87.6% (inactive); in the assay on RPMI-8226 leukemia, 37.8% (inactive) and 79.9% (inactive); in the assay with OVCAR-8 ovarian, -3.35% (active) and 93% (inactive); in the assay with OVCAR-5 ovarian, 70.1% (inactive) and 112% (inactive); with OVCAR-4 ovarian, 19% (inactive) and 89% (inactive); in the assay on SK-OV-3 ovarian, 93.6% (inactive) and 101% (inactive). The growth in the assay with IGROV1 ovarian was 51.5% (inactive) and 42% (inactive); with OVCAR-3 ovarian it was 1.11% (active) and 81% (inactive); in the assay with HS 578T breast, 54% (inactive) and 112% (inactive); in the assay with NCI/ADR-RES ovarian, 6.43% (active) and 97.7% (inactive).
Take `CCCCCCCC/C=C\CCCCCCCCOc1ccccc1CC(=O)NCC[N+]1(C)CCOCC1`: the growth with SR leukemia was 30% (inactive); in the assay with RPMI-8226 leukemia it was 77.7% (inactive); with OVCAR-8 ovarian it was 78.1% (inactive); in the assay with OVCAR-5 ovarian it was 42.7% (inactive); in the assay on OVCAR-4 ovarian it was 102% (inactive); with SK-OV-3 ovarian, 75.3% (inactive). The growth is 25.2% (inactive) with IGROV1 ovarian, 101% (inactive) in the assay on OVCAR-3 ovarian, 92.9% (inactive) with HS 578T breast and 97.9% (inactive) in the assay on NCI/ADR-RES ovarian.
`COc1cc(NC2CCCCC2O)c2nc(-c3ccc(Cl)cc3)ccc2c1` (stereo not given): the growth in the assay with SR leukemia is -4.63% (active); in the assay on RPMI-8226 leukemia, 58.3% (inactive) and 34.2% (inactive); with OVCAR-8 ovarian, 85.5% (inactive) and 90.1% (inactive); in the assay on OVCAR-5 ovarian, 107% (inactive) and 94.6% (inactive); in the assay on OVCAR-4 ovarian it was 75.6% (inactive) and 76.7% (inactive); in the assay with SK-OV-3 ovarian, 101% (inactive) and 105% (inactive). Moreover, the growth in the assay with IGROV1 ovarian was 97.2% (inactive) and 96% (inactive); in the assay on OVCAR-3 ovarian it was 88.1% (inactive) and 112% (inactive); in the assay on HS 578T breast it was 85.4% (inactive) and 138% (inactive); with NCI/ADR-RES ovarian, 84.5% (inactive).
`CN1CCN(CCCN2c3ccccc3Sc3ccc(Cl)cc32)CC1`: the growth with SR leukemia is 74.7% (inactive); in the assay with RPMI-8226 leukemia, 76.3% (inactive) and 92.3% (inactive); in the assay on OVCAR-8 ovarian, 84.8% (inactive) and 85.4% (inactive); in the assay with OVCAR-5 ovarian, 94.4% (inactive); with OVCAR-4 ovarian, 68.4% (inactive) and 81.1% (inactive); with SK-OV-3 ovarian, 99% (inactive). The growth was 54.5% (inactive) in the assay on IGROV1 ovarian; 93.9% (inactive) and 81.3% (inactive) with OVCAR-3 ovarian; 66.8% (inactive) and 60.3% (inactive) in the assay with HS 578T breast; 69% (inactive) and 83.2% (inactive) with NCI/ADR-RES ovarian.
Consider `Cc1c(O)c(O)cc2c3c(oc12)CC(c1ccc2c(c1)OCO2)CC3=O` (stereo not given), for which the growth is 75.6% (inactive) in the assay on SR leukemia; 87.5% (inactive) in the assay with RPMI-8226 leukemia; 94.8% (inactive) in the assay with OVCAR-8 ovarian; 113% (inactive) in the assay on OVCAR-5 ovarian; 89.4% (inactive) in the assay with OVCAR-4 ovarian; 85.4% (inactive) with SK-OV-3 ovarian. Moreover, the growth in the assay with IGROV1 ovarian is 38.6% (inactive); in the assay on OVCAR-3 ovarian, 86.4% (inactive); in the assay with HS 578T breast it was 92.2% (inactive); in the assay with NCI/ADR-RES ovarian, 90.3% (inactive).
On to `COc1ccc(/C=N/NC(=O)CN2CCN(c3cc4c(cc3F)c(=O)c(C(=O)O)cn4C3CC3)CC2)cc1O`, for which the growth with SR leukemia was 80.2% (inactive); in the assay on RPMI-8226 leukemia it was 92.3% (inactive); in the assay on OVCAR-8 ovarian, 95.1% (inactive); in the assay on OVCAR-5 ovarian it was 108% (inactive); in the assay on OVCAR-4 ovarian, 108% (inactive); in the assay with SK-OV-3 ovarian, 108% (inactive). For the same compound, the growth in the assay on IGROV1 ovarian was 95.5% (inactive); in the assay with OVCAR-3 ovarian it was 103% (inactive); with HS 578T breast, 96.8% (inactive); with NCI/ADR-RES ovarian, 106% (inactive).
On to `Fc1ccccc1-c1cnn2cc(-c3ccccc3)cnc12`, for which the growth in the assay with SR leukemia is 81.8% (inactive); in the assay with RPMI-8226 leukemia, 98% (inactive); in the assay with OVCAR-8 ovarian, 94.1% (inactive); in the assay on OVCAR-5 ovarian, 109% (inactive); with OVCAR-4 ovarian it was 98.5% (inactive); in the assay with SK-OV-3 ovarian, 98% (inactive). Besides, the growth in the assay on IGROV1 ovarian is 88% (inactive); in the assay on OVCAR-3 ovarian, 109% (inactive); in the assay on HS 578T breast, 93% (inactive); with NCI/ADR-RES ovarian it was 95% (inactive).
In the case of `O=C(Nc1ccc2ccccc2c1)c1cc2ccccc2cc1O`, the growth in the assay with SR leukemia is 82% (inactive); with RPMI-8226 leukemia it was 49.9% (inactive); with OVCAR-8 ovarian, 102% (inactive); in the assay with OVCAR-5 ovarian, 98.8% (inactive); with OVCAR-4 ovarian, 82.9% (inactive); with SK-OV-3 ovarian, 94.3% (inactive). The growth in the assay on IGROV1 ovarian was 59.8% (inactive); in the assay on OVCAR-3 ovarian, -0.789% (active); with HS 578T breast, 105% (inactive); with NCI/ADR-RES ovarian, 87.6% (inactive).
With `Cc1ccc(-c2nc3nc(-c4ccc(F)cc4)nc(N4CCCNCC4)c3o2)cc1`, the growth with SR leukemia is -37.3% (active); in the assay with RPMI-8226 leukemia, -62.4% (active); in the assay on OVCAR-8 ovarian it was -74.8% (active); in the assay with OVCAR-5 ovarian, -97.3% (active); with OVCAR-4 ovarian, -89% (active); in the assay on SK-OV-3 ovarian it was -88.8% (active). Further, the growth was -88.3% (active) in the assay with IGROV1 ovarian, -96% (active) in the assay with OVCAR-3 ovarian, -75.9% (active) in the assay with HS 578T breast and -77.7% (active) in the assay with NCI/ADR-RES ovarian.
Regarding `CCN(CC)CC#CCOC(=O)[C@]1(C)CCC[C@]2(C)c3ccc(C(C)C)cc3CC[C@@H]12`, the growth in the assay with SR leukemia is 79.3% (inactive); in the assay on RPMI-8226 leukemia, 21.3% (inactive); in the assay with OVCAR-8 ovarian, 94.2% (inactive); in the assay with OVCAR-5 ovarian, 93.5% (inactive); with OVCAR-4 ovarian, 71.3% (inactive); in the assay with SK-OV-3 ovarian it was 89.2% (inactive). In addition, the growth with IGROV1 ovarian is 86.2% (inactive); in the assay on OVCAR-3 ovarian it was 90.6% (inactive); in the assay with HS 578T breast it was 90.2% (inactive); with NCI/ADR-RES ovarian, 84.5% (inactive).
Regarding `COc1ccccc1/C=C/C(=O)/C=C/c1ccccc1OC`, the growth is 16.2% (inactive) and 7.78% (active) in the assay on SR leukemia; 7.24% (active) and 1.3% (active) in the assay with RPMI-8226 leukemia; -25.9% (active) and 16.5% (inactive) in the assay on OVCAR-8 ovarian; -15.7% (active) and -6.94% (active) with OVCAR-5 ovarian; 20.6% (inactive) and 13% (inactive) in the assay on OVCAR-4 ovarian; 5.47% (active) and 14.6% (inactive) in the assay with SK-OV-3 ovarian. The growth in the assay with IGROV1 ovarian was -53.8% (active) and -46.1% (active); in the assay on OVCAR-3 ovarian, -29.1% (active) and -36.7% (active); with HS 578T breast, -0.48% (active) and 50.4% (inactive); in the assay with NCI/ADR-RES ovarian, -2.31% (active) and 18.6% (inactive).
On to `COC1=CC(c2ccc[nH]2)=N/C1=C\c1[nH]c(C)c(C(=O)Oc2ccccc2)c1C`, for which the growth in the assay on SR leukemia was 6.67% (active); in the assay with RPMI-8226 leukemia, -13.4% (active); in the assay with OVCAR-8 ovarian, -13.8% (active); in the assay with OVCAR-5 ovarian it was -41.5% (active); in the assay with OVCAR-4 ovarian, -48.8% (active); in the assay on SK-OV-3 ovarian, 1.25% (active). Moreover, the growth is -35.4% (active) with IGROV1 ovarian, -39.7% (active) with OVCAR-3 ovarian, -27.5% (active) in the assay with HS 578T breast and -3.96% (active) with NCI/ADR-RES ovarian.
